Reference: publication PMC7862700, “An all-to-all approach to the identification of sequence-specific readers for epigenetic DNA modifications on cytosine”

Columns and labels:
Experiment in all cases: DAPPL (digital affinity profiling via proximity ligation, sequencing); 10 mM Tris-HCl pH 7.5, 50 mM NaCl, 1 mM DTT, 4% glycerol, room temperature, 30 min; GST-TFs on glutathione beads, 16-mer random dsDNA library, 0.1% formaldehyde crosslink after washing; high values mean tight binding
FEV = target: T1, FEV (Homo sapiens, UniProt Q99581 1-238); conditions: protein: recombinant; tags: N-terminal GST; dsDNA, one strand shown
T1 sequence: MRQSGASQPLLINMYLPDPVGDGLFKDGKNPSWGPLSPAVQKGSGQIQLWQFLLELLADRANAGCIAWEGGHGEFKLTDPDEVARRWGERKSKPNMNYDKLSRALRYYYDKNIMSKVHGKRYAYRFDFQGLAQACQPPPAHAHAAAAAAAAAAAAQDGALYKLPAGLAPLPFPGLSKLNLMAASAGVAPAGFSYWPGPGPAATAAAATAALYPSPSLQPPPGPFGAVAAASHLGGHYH
Method in brief: (§1)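 Binding signal is given per hexamer as its read frequency for a factor divided by its frequency in the tag-only sample. GST-fused human transcription factors were expressed in yeast, captured on glutathione beads, barcoded with DNA and pooled with that sample, then incubated with 200 nmole of a 16-mer random double-stranded DNA library in Tris/NaCl/DTT/glycerol buffer for 30 min at room temperature. The pools were then washed, crosslinked, proximity-ligated, amplified by PCR and sequenced on an Illumina NextSeq500.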

ETV5 = ETV5 (Homo sapiens, UniProt P41161 1-510); conditions: protein: recombinant; tags: N-terminal GST; dsDNA, one strand shown
Chain of ETV5 (P41161 whole entry): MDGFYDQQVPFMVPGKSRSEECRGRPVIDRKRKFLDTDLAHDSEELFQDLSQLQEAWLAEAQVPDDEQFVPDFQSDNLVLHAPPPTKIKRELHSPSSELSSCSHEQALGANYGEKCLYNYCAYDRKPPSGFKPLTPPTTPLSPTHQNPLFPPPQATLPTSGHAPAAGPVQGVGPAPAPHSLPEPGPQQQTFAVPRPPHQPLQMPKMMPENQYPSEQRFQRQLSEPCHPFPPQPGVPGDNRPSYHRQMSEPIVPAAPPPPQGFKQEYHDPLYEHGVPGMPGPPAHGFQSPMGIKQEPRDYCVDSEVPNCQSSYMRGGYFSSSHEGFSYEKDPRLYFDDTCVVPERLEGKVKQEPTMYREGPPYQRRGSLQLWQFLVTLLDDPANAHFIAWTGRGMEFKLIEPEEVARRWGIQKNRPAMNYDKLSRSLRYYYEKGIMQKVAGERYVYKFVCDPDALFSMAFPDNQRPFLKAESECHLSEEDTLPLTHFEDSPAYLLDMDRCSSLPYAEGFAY
Method in brief: as §1

HSF1 = HSF1 (Homo sapiens, UniProt Q00613 1-529); conditions: protein: recombinant; tags: N-terminal GST; chain copies: 3; dsDNA, one strand shown
Chain of HSF1 (Q00613 whole entry): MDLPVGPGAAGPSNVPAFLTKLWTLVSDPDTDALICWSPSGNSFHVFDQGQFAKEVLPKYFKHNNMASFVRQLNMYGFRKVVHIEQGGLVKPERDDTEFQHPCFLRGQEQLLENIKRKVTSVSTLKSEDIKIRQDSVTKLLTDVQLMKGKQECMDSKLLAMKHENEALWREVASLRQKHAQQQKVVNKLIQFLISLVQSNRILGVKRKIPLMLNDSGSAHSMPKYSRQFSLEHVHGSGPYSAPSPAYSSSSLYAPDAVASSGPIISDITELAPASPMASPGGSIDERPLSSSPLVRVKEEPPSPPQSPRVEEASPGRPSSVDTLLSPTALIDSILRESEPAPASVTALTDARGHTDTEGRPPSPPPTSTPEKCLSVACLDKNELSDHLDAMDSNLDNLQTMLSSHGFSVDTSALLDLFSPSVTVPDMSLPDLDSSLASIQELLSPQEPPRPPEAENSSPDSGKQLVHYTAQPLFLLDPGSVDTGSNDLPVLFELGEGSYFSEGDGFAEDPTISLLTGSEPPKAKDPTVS
Method in brief: as §1

SPIC = target: T2, SPIC (Homo sapiens, UniProt Q8N5J4 1-248); conditions: protein: recombinant; tags: N-terminal GST; dsDNA, one strand shown
T2 sequence: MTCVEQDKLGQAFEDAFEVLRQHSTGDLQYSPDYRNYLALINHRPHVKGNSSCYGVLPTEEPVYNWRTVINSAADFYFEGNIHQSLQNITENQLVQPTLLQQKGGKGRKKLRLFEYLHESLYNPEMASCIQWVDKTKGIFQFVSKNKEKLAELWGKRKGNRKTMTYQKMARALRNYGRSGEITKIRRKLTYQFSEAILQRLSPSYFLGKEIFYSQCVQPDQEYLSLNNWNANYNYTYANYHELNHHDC
Method in brief: as §1

ELF4 = ELF4 (Homo sapiens, UniProt Q99607 1-663); conditions: protein: recombinant; tags: N-terminal GST; dsDNA, one strand shown
Chain of ELF4 (Q99607 whole entry): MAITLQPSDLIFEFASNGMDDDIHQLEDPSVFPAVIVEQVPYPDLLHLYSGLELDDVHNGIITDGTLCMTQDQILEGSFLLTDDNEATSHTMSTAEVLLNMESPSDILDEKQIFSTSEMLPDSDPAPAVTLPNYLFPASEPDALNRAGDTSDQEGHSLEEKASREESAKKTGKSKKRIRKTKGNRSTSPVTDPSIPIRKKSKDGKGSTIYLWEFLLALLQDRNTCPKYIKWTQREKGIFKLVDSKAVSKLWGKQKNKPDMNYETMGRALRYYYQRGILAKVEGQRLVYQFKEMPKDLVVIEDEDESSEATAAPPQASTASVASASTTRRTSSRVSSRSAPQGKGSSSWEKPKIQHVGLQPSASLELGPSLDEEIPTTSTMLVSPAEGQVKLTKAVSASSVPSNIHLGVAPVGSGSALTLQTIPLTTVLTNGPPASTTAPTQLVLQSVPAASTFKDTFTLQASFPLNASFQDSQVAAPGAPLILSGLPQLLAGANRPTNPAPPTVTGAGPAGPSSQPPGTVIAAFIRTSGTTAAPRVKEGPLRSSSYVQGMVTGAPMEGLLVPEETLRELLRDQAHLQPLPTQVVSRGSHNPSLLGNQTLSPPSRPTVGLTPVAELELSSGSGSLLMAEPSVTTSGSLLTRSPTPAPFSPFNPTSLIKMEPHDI
Method in brief: as §1

ELK4 = target: T3, ELK4 (Homo sapiens, UniProt P28324-2 1-405); conditions: protein: recombinant; tags: N-terminal GST; dsDNA, one strand shown
T3 sequence: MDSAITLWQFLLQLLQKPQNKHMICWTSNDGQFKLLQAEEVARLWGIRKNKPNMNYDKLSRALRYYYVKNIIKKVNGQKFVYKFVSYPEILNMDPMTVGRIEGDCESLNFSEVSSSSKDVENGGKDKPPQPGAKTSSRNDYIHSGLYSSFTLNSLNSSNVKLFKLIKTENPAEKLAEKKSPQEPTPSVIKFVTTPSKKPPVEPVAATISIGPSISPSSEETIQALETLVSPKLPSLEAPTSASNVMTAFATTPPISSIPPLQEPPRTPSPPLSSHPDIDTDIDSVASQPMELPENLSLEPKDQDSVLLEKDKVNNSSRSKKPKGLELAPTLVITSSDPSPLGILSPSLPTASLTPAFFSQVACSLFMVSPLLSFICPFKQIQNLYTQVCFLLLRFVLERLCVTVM
Method in brief: as §1

ETV2 = target: T4, ETV2 (Homo sapiens, UniProt O00321 1-342); conditions: protein: recombinant; tags: N-terminal GST; dsDNA, one strand shown
T4 sequence: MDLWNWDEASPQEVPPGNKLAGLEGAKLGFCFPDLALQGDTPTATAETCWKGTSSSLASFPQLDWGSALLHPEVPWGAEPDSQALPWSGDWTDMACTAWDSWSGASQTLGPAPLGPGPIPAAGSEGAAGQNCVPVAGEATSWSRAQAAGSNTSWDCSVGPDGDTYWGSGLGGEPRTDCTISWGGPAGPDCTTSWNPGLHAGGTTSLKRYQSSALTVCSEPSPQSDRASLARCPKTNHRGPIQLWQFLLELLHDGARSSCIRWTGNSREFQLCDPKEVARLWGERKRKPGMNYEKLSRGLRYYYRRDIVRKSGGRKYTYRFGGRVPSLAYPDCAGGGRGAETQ
Method in brief: as §1

ELF3 = target: T5, ELF3 (Homo sapiens, UniProt P78545 1-371); conditions: protein: recombinant; tags: N-terminal GST; dsDNA, one strand shown
T5 sequence: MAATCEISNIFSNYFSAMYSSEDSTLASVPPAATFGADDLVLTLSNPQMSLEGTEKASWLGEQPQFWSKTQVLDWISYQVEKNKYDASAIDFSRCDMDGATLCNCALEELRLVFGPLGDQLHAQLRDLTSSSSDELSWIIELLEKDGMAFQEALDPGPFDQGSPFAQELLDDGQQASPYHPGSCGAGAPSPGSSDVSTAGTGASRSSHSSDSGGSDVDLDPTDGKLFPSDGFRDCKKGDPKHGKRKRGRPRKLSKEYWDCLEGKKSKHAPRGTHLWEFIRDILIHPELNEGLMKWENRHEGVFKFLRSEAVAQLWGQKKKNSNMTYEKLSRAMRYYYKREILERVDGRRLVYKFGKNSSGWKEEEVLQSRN
Method in brief: as §1

CRX = CRX (Homo sapiens, UniProt O43186 1-299); conditions: protein: recombinant; tags: N-terminal GST; dsDNA, one strand shown
Chain of CRX (O43186 whole entry): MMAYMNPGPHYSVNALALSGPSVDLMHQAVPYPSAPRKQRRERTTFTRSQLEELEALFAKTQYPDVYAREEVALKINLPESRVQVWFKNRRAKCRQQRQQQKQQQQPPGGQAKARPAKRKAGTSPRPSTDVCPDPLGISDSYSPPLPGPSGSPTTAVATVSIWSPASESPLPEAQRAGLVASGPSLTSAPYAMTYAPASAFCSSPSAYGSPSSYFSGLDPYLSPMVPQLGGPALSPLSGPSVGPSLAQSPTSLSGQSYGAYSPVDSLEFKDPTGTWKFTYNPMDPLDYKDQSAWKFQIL
Method in brief: as §1

ETV1 = ETV1 (Homo sapiens, UniProt P50549 1-477); conditions: protein: recombinant; tags: N-terminal GST; dsDNA, one strand shown
Chain of ETV1 (P50549 whole entry): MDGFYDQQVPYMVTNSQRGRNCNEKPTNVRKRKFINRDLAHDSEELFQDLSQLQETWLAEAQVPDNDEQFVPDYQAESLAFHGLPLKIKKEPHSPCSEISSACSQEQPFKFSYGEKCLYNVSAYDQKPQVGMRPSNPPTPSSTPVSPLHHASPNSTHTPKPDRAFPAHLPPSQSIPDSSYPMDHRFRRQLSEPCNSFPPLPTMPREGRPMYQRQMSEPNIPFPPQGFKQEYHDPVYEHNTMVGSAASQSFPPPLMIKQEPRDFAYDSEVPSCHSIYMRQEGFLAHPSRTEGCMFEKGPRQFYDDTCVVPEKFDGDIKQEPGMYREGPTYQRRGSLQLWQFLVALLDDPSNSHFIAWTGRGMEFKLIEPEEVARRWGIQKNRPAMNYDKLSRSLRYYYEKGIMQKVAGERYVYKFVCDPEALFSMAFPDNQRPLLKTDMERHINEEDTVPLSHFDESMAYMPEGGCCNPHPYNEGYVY
Method in brief: as §1

ERF = target: T6, ERF (Homo sapiens, UniProt P50548 1-548); conditions: protein: recombinant; tags: N-terminal GST; dsDNA, one strand shown
T6 sequence: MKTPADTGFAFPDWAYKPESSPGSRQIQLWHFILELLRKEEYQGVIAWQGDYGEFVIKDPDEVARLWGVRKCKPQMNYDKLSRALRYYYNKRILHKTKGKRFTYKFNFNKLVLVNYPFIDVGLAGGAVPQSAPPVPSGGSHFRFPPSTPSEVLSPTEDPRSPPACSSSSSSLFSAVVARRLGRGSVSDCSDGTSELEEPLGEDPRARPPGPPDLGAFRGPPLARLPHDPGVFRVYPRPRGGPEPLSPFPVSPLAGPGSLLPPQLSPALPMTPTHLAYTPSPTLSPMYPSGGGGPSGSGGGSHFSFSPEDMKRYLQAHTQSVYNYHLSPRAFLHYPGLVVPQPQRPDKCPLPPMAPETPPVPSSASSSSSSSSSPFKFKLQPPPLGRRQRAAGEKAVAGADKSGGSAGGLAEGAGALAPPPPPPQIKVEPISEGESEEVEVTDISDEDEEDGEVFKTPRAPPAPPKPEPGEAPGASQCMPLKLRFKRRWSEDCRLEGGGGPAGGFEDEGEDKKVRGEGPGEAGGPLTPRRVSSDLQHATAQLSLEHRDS
Method in brief: as §1

ETV3L = target: T7, ETV3L (Homo sapiens, UniProt Q6ZN32 1-361); conditions: protein: recombinant; tags: N-terminal GST; dsDNA, one strand shown
T7 sequence: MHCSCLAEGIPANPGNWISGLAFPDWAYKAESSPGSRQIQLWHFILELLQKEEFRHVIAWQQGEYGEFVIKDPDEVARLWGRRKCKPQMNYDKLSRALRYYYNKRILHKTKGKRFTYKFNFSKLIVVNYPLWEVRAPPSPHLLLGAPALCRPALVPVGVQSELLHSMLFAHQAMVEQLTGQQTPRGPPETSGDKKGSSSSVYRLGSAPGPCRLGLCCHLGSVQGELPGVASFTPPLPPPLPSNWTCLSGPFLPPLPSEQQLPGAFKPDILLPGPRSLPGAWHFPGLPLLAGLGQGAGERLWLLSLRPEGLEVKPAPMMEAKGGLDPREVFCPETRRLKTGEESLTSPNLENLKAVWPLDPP
Method in brief: as §1

ETS2 = target: T8, ETS2 (Homo sapiens, UniProt P15036 1-469); conditions: protein: recombinant; tags: N-terminal GST; dsDNA, one strand shown
T8 sequence: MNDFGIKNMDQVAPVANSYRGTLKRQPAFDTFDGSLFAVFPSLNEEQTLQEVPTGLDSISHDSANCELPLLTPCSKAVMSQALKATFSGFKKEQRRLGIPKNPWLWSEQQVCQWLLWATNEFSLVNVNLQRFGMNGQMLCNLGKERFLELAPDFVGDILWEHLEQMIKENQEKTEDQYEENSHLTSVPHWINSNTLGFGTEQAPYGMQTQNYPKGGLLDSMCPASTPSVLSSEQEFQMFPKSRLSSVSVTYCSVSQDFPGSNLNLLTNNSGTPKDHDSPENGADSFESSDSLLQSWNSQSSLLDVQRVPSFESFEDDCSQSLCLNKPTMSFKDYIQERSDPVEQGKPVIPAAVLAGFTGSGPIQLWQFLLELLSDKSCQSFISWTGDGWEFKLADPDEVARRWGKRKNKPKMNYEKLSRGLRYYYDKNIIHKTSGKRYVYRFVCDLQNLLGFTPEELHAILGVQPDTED
Method in brief: as §1

SPDEF = target: T9, SPDEF (Homo sapiens, UniProt O95238 1-335); conditions: protein: recombinant; tags: N-terminal GST; dsDNA, one strand shown
T9 sequence: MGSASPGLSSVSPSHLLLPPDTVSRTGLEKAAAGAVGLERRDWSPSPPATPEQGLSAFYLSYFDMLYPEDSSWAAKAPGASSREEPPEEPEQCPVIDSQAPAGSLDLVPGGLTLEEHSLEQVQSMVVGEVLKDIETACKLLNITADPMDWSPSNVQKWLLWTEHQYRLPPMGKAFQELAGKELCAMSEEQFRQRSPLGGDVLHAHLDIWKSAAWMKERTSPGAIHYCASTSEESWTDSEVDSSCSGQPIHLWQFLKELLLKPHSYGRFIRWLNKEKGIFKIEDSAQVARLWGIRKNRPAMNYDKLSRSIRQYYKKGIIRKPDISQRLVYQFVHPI
Method in brief: as §1

ETV7 = target: T10, ETV7 (Homo sapiens, UniProt Q9Y603 1-341); conditions: protein: recombinant; tags: N-terminal GST; dsDNA, one strand shown
T10 sequence: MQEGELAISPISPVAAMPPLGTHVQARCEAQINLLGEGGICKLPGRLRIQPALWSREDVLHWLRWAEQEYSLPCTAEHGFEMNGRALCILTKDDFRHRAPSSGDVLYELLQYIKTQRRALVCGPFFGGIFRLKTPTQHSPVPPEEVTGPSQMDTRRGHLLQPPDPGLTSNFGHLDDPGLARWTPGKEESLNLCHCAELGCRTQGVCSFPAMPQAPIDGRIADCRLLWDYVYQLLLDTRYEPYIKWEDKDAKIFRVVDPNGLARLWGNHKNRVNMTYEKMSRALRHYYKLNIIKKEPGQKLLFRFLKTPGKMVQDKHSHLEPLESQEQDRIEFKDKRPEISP
Method in brief: as §1

ELF5 = target: T11, ELF5 (Homo sapiens, UniProt Q9UKW6-2 1-255); conditions: protein: recombinant; tags: N-terminal GST; dsDNA, one strand shown
T11 sequence: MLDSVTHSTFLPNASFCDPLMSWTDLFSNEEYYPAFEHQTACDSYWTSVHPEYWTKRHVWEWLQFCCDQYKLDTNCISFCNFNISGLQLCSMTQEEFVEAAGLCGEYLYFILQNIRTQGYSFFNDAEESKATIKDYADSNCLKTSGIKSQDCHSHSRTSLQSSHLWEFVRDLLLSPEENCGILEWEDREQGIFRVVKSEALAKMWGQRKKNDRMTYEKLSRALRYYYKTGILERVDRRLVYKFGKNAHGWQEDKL
Method in brief: as §1

ETV3 = target: T12, ETV3 (Homo sapiens, UniProt P41162-2 1-143); conditions: protein: recombinant; tags: N-terminal GST; dsDNA, one strand shown
T12 sequence: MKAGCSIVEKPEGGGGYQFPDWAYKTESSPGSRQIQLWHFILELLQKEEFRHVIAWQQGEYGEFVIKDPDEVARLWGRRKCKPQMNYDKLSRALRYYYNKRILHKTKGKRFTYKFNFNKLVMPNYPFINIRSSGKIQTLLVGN
Method in brief: as §1

ETV6 = ETV6 (Homo sapiens, UniProt P41212 1-452); conditions: protein: recombinant; tags: N-terminal GST; dsDNA, one strand shown
Chain of ETV6 (P41212 whole entry): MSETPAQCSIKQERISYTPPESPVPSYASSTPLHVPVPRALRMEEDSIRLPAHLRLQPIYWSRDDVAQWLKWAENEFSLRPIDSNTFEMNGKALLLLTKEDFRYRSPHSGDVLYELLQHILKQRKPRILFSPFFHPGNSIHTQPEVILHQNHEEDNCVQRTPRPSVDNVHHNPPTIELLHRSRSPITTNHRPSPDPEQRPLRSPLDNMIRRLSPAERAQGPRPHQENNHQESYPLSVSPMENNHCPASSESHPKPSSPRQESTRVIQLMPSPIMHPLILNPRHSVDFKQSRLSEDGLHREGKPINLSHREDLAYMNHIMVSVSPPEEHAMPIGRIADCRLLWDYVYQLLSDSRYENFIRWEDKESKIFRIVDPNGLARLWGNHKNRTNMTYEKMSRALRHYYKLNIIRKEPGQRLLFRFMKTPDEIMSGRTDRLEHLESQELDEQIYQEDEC
Method in brief: as §1

With ATATAG the binding signal (FEV) was 1.1 fold enrichment (6-mer frequency, TF over GST control), the binding signal (ETV5) was 1.24 fold enrichment (6-mer frequency, TF over GST control) and the binding signal (HSF1) was 1.19 fold enrichment (6-mer frequency, TF over GST control). The binding signal (SPIC) was 1.2 fold enrichment (6-mer frequency, TF over GST control), the binding signal (ELF4) was 1.09 fold enrichment (6-mer frequency, TF over GST control) and the binding signal (ELK4) was 1.19 fold enrichment (6-mer frequency, TF over GST control). The binding signal (ETV2) was 1.07 fold enrichment (6-mer frequency, TF over GST control), the binding signal (ELF3) was 1.28 fold enrichment (6-mer frequency, TF over GST control) and the binding signal (CRX) was 1.26 fold enrichment (6-mer frequency, TF over GST control). The binding signal (ETV1) was 1.17 fold enrichment (6-mer frequency, TF over GST control), the binding signal (ERF) was 1.12 fold enrichment (6-mer frequency, TF over GST control) and the binding signal (ETV3L) was 1.11 fold enrichment (6-mer frequency, TF over GST control). For the same sequence, the binding signal (ETS2) was 1.11 fold enrichment (6-mer frequency, TF over GST control), the binding signal (SPDEF) was 1.14 fold enrichment (6-mer frequency, TF over GST control) and the binding signal (ETV7) was 1.24 fold enrichment (6-mer frequency, TF over GST control). The binding signal (ELF5) was 1.13 fold enrichment (6-mer frequency, TF over GST control), the binding signal (ETV3) was 1.19 fold enrichment (6-mer frequency, TF over GST control) and the binding signal (ETV6) was 1.17 fold enrichment (6-mer frequency, TF over GST control).
